Each structure is given as a SMILES string. The whole screen tested about 63,000 compounds, of which about 1,100 (1.7%) were called active. The entries come from a sample that favours actives as a whole. Measured potencies and affinities stand elsewhere. Unmarked numbers belong to inactive results.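 The calls were made as follows: active = compounds whose percent cytotoxicity in the single-dose primary screen, scaled between solvent and toxic-drug controls, exceeds 50; inactive = the rest.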

This assay can be described thus: cytotoxicity in KRAS-transformed pancreatic duct cells, primary screen, cell-based, fluorescence, HTS (AID 431).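 Also: 0% = DMSO solvent wells and 100% = doxorubicin-treated wells.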 The following applies: HPDE-C7K KRASV12 cells, Alamar Blue viability, 48 h; at 10 µM; active compounds read high. For orientation: Resazurin is reduced to fluorescent resorufin, in cell work by metabolically active cells.
With `CCNS(=O)(=O)c1ccc(OCCNS(C)(=O)=O)cc1`, the cytotoxicity was -2.5%.

For the compound `Cc1ccc2c(COC(=O)c3cnc(C)cn3)cc(=O)oc2c1`, the cytotoxicity is 4.8%.

In the case of `FC(F)(F)c1cc(-c2ccco2)nc(NCc2ccco2)n1`, the cytotoxicity is -0.2%.

For the compound `CNS(=O)(=O)c1ccc(Oc2ccc(S(=O)(=O)NC)cc2)cc1`, the cytotoxicity is 9.9%.

`O=C1OCC2=C1C(c1ccc3c(c1)OCO3)Sc1ccccc1N2` (stereo not given): the cytotoxicity is -14.4%.

For the compound `O=C(CC1(O)C(=O)N(Cc2ccc3c(c2)OCO3)c2ccccc21)c1ccccc1` (stereo not given), the cytotoxicity is -28%.

Consider `COc1ccc(-c2cc(-c3ccccc3O)[nH]n2)cc1OC`, for which the cytotoxicity is 61.1% (active).

Consider `O=C(CN1CCCCC1)Nc1ccccc1NC(=O)CN1CCCCC1`, for which the cytotoxicity is -8.2%.

As for `CC(=O)NC(CC(C)C)C(=O)NC(=O)NCc1ccccc1` (stereo not given), the cytotoxicity was 15.8%.

For the compound `Cc1onc(-c2ccccc2)c1C(N)=O`, the cytotoxicity is 50.5% (active).

With `COCc1cc(CN2CCCC2)c(O)c2ncccc12`, the cytotoxicity is -4.6%.

With `O=C(O)c1ccccc1C(=O)c1cccs1`, the cytotoxicity was -9.3%.

Consider `COc1ccc(OC)c(C2C(C#N)=C(N)Oc3cc(N)ccc32)c1` (stereo not given), for which the cytotoxicity is 9.4%.

As to `O=C(CSc1nc(O)cc(=O)n1-c1ccccc1)NCc1ccccc1`, the cytotoxicity was -1%.

For `O=C(Nc1ncc(Br)s1)C1CCCN1S(=O)(=O)c1cccc2cccnc12` (stereo not given), the cytotoxicity was -12.6%.

Turning to `COc1ccc(OC)c(Nc2nc(-c3sc(N)nc3C)cs2)c1`, the cytotoxicity is 37.6%.

For `Clc1ccc2nc(N3CCCCC3)sc2c1`, the cytotoxicity is -11.1%.

Turning to `Cc1ccc(-c2nc(NCCN3CCOCC3)c3ccccc3n2)cc1`, the cytotoxicity was 40.5%.

Turning to `COc1ccc(-c2nnc3n2-c2ccccc2SC3)cc1OC`, the cytotoxicity is 0%.

For the compound `CNc1nc(C)c(C(=O)OCc2ccccc2)s1`, the cytotoxicity is -0.8%.

Regarding `O=C(NCc1ccc(Cl)cc1)c1ccc(COCC(F)(F)F)o1`, the cytotoxicity is 7.2%.

Take `COc1ccccc1-c1cc(C(F)(F)F)nc(S(=O)(=O)CCCC(=O)N2CCCCC2C)n1` (stereo not given): the cytotoxicity was 50.1% (active).

For the compound `CCCC(=O)n1nc(-c2ccco2)nc1SCc1ccccc1`, the cytotoxicity was 2.3%.

For the compound `COc1ccc(-c2cnc(SCC(=O)Nc3ccc4c(c3)OCO4)n2Cc2ccco2)cc1`, the cytotoxicity is 18.8%.

With `CCOc1ccc(-c2nc(N)nc(C)c2-c2ccc(OC)c(OC)c2)c(O)c1`, the cytotoxicity was 9.6%.

For the compound `CCc1ccc(-c2cn(-c3nc(C)cc(C)n3)c(=N)o2)cc1`, the cytotoxicity is 54.8% (active).

For `O=C1CC(N2CCN(c3nc4ccccc4s3)CC2)C(=O)N1Cc1cccs1` (stereo not given), the cytotoxicity is 5.6%.

As for `CCN(CC)CCNC(=O)C1CCC(=O)N(c2ccc(OC)cc2)C1c1ccc(F)cc1` (stereo not given), the cytotoxicity was 5.4%.

Turning to `Cc1sc(NC(=O)c2ccco2)c(C(c2ccncc2)N2CCOCC2)c1C` (stereo not given), the cytotoxicity is -8.8%.

For `COc1cc(Br)cc(/C=N/c2ncn[nH]2)c1O`, the cytotoxicity was 85.2% (active).

As to `COc1ccc(/C=N/n2cc(-c3ccc(OC)cc3)nc2N)cc1`, the cytotoxicity is 3.7%.

For `Cc1cc(=S)n(-c2ccccc2)n1C`, the cytotoxicity is -7.8%.

As for `Cc1cccc(N2CCN(C(=O)c3ccc(Cl)c(S(=O)(=O)NCc4ccco4)c3)CC2)c1C`, the cytotoxicity was 55.9% (active).

As for `COCc1nc2ccccc2n1Cc1ccc(Br)cc1`, the cytotoxicity was -5.7%.

In the case of `CC1N=C2c3ccccc3N=C(SCc3cc(=O)n4cc(Cl)ccc4n3)N2C1=O` (stereo not given), the cytotoxicity was 5.7%.

Source of the values: PubChem BioAssay AID431 (Sanford-Burnham Center for Chemical Genomics, 2006).
